Shown are actives, neighbours in structure and some others; about 2.9% of the full set was active somewhere.
ATXN2 expr inh = Primary qHTS for Inhibitors of ATXN expression. HEK-293 ATXN2-luciferase reporter, luminescence, 24 h. Potency, µM (doses to about 57 µM), hits mostly inhibitors. 0.72% of 360,000 active; note: nearly all actives have a fitted effect of over 55% in size
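qHTS (up to 57 uM final) was run with 24 h compound exposure of reporter cells at 37 °C. Each well was multiplexed: SteadyGlo luminescence measured ATXN2-luciferase expression after a fluorogenic Gly-Phe-AFC viability readout (25 uM final).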
Nrf2 block = Nrf2 qHTS screen for inhibitors | A549 ARE-Fluc reporter, luciferase luminescence, 18-24 h | Potency, µM (titrated, usually from 46 µM), hits mostly inhibitors | 2.1% of 360,000 active; note: nearly all actives have a fitted effect of over 60% in size
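Nrf2 function is reported as luminescence of an ARE-controlled luciferase in A549 cells. Compounds were tested at several concentrations, and a CellTiter-Fluor read on the same wells flagged cytotoxicity.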
ATXN viability = Viability Counterscreen for Primary qHTS for Inhibitors of ATXN expression | 0.49% of 400,000 active | S2 cells (HEK-293 line with an ATXN2-luciferase reporter) viability, CellTiter-Fluor protease fluorescence, 24 h | Potency, µM (top dose mostly 56.7 µM), most hits filed as cytotoxic; note: nearly all actives have a fitted effect of over 40% in size
Nrf2 activator = qHTS of Nrf2 Activators; 0.31% of 410,000 active; AREc32 ARE-luciferase reporter (MCF7-derived line), luminescence, 24 h; Potency, µM (highest dose often 46.1 µM), hits mostly activators; note: nearly all actives have a fitted effect of over 65% in size
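Luciferase luminescence (Steady-Glo, 30 min at room temperature) served as the read-out of ARE activation in AREc32 cells treated with compounds for 24 hr at 37 deg C.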
A549 tox = Nrf2 qHTS screen for inhibitors: counterscreen for cytotoxicity; A549 ARE-Fluc cells, CellTiter-Fluor viability, 18-24 h; Potency, µM (top dose mostly 46 µM), actives largely listed as inhibitors; 0.16% of 390,000 active; AID 504648, 2011
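A549 ARE-Fluc cells in 5% FBS OPTI-MEM, 5000 cells/well, rested 2 h then exposed to compounds in concentration-response for 18-24 h at 37 °C. Viability by CellTiter-Fluor fluorescence (Ex 405/Em 525) after 30 min; luciferase luminescence (BugLite, 15 min, RT) read afterwards.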
Large screens that a line does not name were inactive. Calls come from the whole dose curve; as a rule, active = well fitted curve in the direction sought with a large enough effect; inconclusive = small, poorly fitted or top-dose-only effect, or another doubt; inactive = no such curve, though single readings can be large; an effect the other way counts as inactive or inconclusive.

COc1ccc(OC)c(CCNC(=O)c2cnn(-c3ccccc3)c2C2CCN(C(=O)OC(C)(C)C)CC2)c1	Nrf2 block inconclusive (no result: ATXN2 expr inh, ATXN viability)
COc1ccc(CNC(=O)Cn2nc(C)c3c(C)n(-c4ccc(C)cc4)nc3c2=O)cc1OC	Nrf2 block 23.1µM
CN1CCN(C2=C(Cl)C(=O)C(c3cnc(N4CCCCC4)s3)=C(Cl)C2=O)CC1	ATXN2 expr inh inconclusive, ATXN viability 25µM, Nrf2 activator inconclusive
O=c1c2ccccc2sn1-c1ccccc1F	ATXN2 expr inh inconclusive, ATXN viability 20µM, Nrf2 activator inconclusive (no result: Nrf2 block, A549 tox)
CCOc1ccc(CC2S/C(=N/N=C/c3ccco3)NC2=O)cc1 (stereo unspecified)	Nrf2 activator inconclusive
O=c1oc2ccccc2cc1-c1csc(Cc2nc(-c3ccc(Cl)cc3)cs2)n1	Nrf2 block 20.6µM
Cc1ccc(-c2cc(-c3ccco3)c(C#N)c(=O)[nH]2)cc1	none (no result: ATXN viability)
O=[S+]1([O-])N=C(Oc2cccnc2)c2ccccc21	none (no result: ATXN2 expr inh, ATXN viability, Nrf2 activator)
CCOc1ccc2[nH]cc(C(=O)NCc3ccccc3)c(=O)c2c1	Nrf2 block 13µM, ATXN viability inconclusive (no result: ATXN2 expr inh)
O=C(NC(NC(=S)Nc1c(Cl)cccc1Cl)C(Cl)(Cl)Cl)c1cccc([N+](=O)[O-])c1 (stereo unspecified)	Nrf2 block 16.4µM, A549 tox inconclusive
CCN1CCCC1CNC(=O)c1cnn(-c2nccc(-c3ccco3)n2)c1C1CC1 (stereo unspecified)	none (no result: ATXN2 expr inh, Nrf2 block, Nrf2 activator, A549 tox)
Cc1cccc(-n2cc(CNCCc3nc(C)cc(C)n3)c(-c3cccc(F)c3)n2)c1	ATXN2 expr inh 28µM (no result: ATXN viability)
Cc1ccc(CN2CCc3nnc(C(C)NC(=O)c4cc(F)ccc4F)n3CC2)o1 (stereo unspecified)	none (no result: ATXN2 expr inh, Nrf2 block, Nrf2 activator, A549 tox)
Cc1ccc(N=C(NOCc2ccc(Cl)cc2Cl)c2nonc2N)c(C)c1	Nrf2 block 23µM
COc1ccc(-c2cc3ccccc3oc2=O)cc1NC(=O)c1ccc(Br)o1	Nrf2 block inconclusive, ATXN viability inconclusive
c1ccc(N2CCCCC2)c(Nc2nc3ccccc3n3cnnc23)c1	Nrf2 block inconclusive
COc1ccc(-c2onc(C)c2C)cc1S(=O)(=O)N(C)Cc1ccccc1	Nrf2 block 18µM (no result: ATXN2 expr inh, ATXN viability)
COc1ccc(Cn2c(SCc3ccc(C)cc3)nc3cc(OC)c(OC)cc3c2=N)cc1Cl	ATXN2 expr inh 28µM, Nrf2 block inconclusive, ATXN viability 16µM, A549 tox inconclusive
COc1ccc(/C=N/NC(=O)c2ccc(CSc3nc(C)cc(C)n3)cc2)cc1O	Nrf2 block 20.6µM
CNc1oc(-c2ccccc2F)nc1S(=O)(=O)c1ccc(C)cc1	Nrf2 block 25.9µM
Cc1ccc([C@@H]2CC=C(C(=O)O)[C@H](c3ccc(C(C)(C)C)cc3)N2S(=O)(=O)c2ccc(C)cc2)cc1	ATXN2 expr inh inconclusive, Nrf2 block 18.4µM, ATXN viability inconclusive
Cc1c(C(=O)NCCSCc2c(Cl)cccc2Cl)cccc1[N+](=O)[O-]	Nrf2 block 9.2µM
COCC1CCCN(Cc2ccc3c(c2)CN(C(=O)c2ccc(OC)nc2OC)CCO3)C1 (stereo unspecified)	none (no result: ATXN2 expr inh, Nrf2 block, Nrf2 activator, A549 tox)
O=C(Nc1cccc(S(=O)(=O)Nc2ccc(Cl)cc2)c1)c1cc2c(s1)CCCC2	ATXN2 expr inh inconclusive, Nrf2 block 23.1µM, ATXN viability inconclusive, A549 tox inconclusive
CS(=O)(=O)c1ccc(-c2ccc3c(c2)CC(CNC(=O)C2(N4CCOCC4)CCCCC2)O3)cc1 (stereo unspecified)	none (no result: ATXN2 expr inh, Nrf2 block, Nrf2 activator, A549 tox)
O=C(c1ccc(S(=O)(=O)c2ccccc2Cl)c([N+](=O)[O-])c1)N1CCN(Cc2ccccc2)CC1	Nrf2 block 18µM, A549 tox inconclusive
CCOC(=O)N1CCN(c2nc(C(F)(F)F)nc3c(C)cc(C)cc23)CC1	Nrf2 block 23µM
O=C(/C=C/c1cccc([N+](=O)[O-])c1)c1ccc([N+](=O)[O-])o1	ATXN2 expr inh inconclusive, Nrf2 block inconclusive, ATXN viability 3.55µM, A549 tox inconclusive
O=C(COC(=O)c1cc([N+](=O)[O-])ccc1N1CCOCC1)Nc1ccc(Cl)cc1	Nrf2 block 18.4µM, ATXN viability inconclusive, A549 tox inconclusive
CN(C)S(=O)(=O)c1cccc(-c2nn(-c3ccccc3)cc2/C=C(\C#N)c2nc3ccccc3[nH]2)c1	Nrf2 block inconclusive
O=C(CC1CCCCC1)N1CCCC(c2nc(-c3ccc(S(=O)(=O)N4CCCC4)cc3)no2)C1 (stereo unspecified)	Nrf2 block inconclusive, ATXN viability inconclusive
COc1ccc(NC(=O)C2CCCN(S(=O)(=O)c3ccc4c(c3)CCCN4C(C)=O)C2)cc1 (stereo unspecified)	none
COc1ccc2c(c1)CC/C(=C\c1ccc(C)o1)C2=O	ATXN viability inconclusive, Nrf2 activator inconclusive
Cc1ccc(CNc2ncnc3onc(C)c23)cc1	Nrf2 block 8.2µM
O=C1NC[C@H](c2ccccc2)OC(=O)[C@@H](Cc2ccc(F)cc2)CC/C=C/C[C@H]1CC(=O)N(CCO)Cc1ccccc1	ATXN2 expr inh 14.1µM, Nrf2 block inconclusive, ATXN viability 11.2µM (no result: A549 tox)
COc1cc([C@@H]2c3cc4c(cc3[C@@H](O[C@@H]3O[C@@H]5CO[C@@H](c6cccs6)O[C@@H]5[C@H](O)[C@@H]3O)[C@H]3COC(=O)[C@H]23)OCO4)cc(OC)c1O	ATXN2 expr inh 0.172µM (no result: Nrf2 block, ATXN viability, Nrf2 activator, A549 tox)
CCS(=O)(=O)c1cccc(C(=O)N2CCN(c3nc4c(C)ccc(Cl)c4s3)CC2)c1	Nrf2 block 12µM (no result: ATXN2 expr inh, ATXN viability)
FC(F)(F)c1ccc(N2CCN(c3ncnc4c3nnn4Cc3ccccc3Cl)CC2)cc1	Nrf2 block inconclusive, ATXN viability inconclusive
COc1cccc(CNC(=O)C(=O)NCC(c2ccco2)S(=O)(=O)c2cccs2)c1 (stereo unspecified)	none (no result: ATXN2 expr inh, Nrf2 block, ATXN viability)
O=[N+]([O-])c1ccc(Oc2ccc(/C=N/O)cc2)nc1	none
O=S1(=O)c2cccc3cccc(c23)N1Cc1nnc(-c2ccccc2Br)o1	Nrf2 block 21µM
COc1ccccc1OCCN1CSC(=S)N(C)C1	ATXN2 expr inh 28.2µM, ATXN viability inconclusive
O=C1c2ccc3c4c(ccc(c24)C(=O)N1CCCCO)C(=O)N(CCCCO)C3=O	ATXN2 expr inh inconclusive, Nrf2 block inconclusive, ATXN viability inconclusive, A549 tox 18.4µM
Cc1cc(C(=O)N/N=C/c2ccc([N+](=O)[O-])o2)c(C)o1	ATXN viability inconclusive (no result: ATXN2 expr inh)
Cc1ccc2c(c1)CN(CCNC(=O)c1cc3ccccc3oc1=O)CC(C)O2 (stereo unspecified)	none (no result: ATXN2 expr inh, Nrf2 block, Nrf2 activator, A549 tox)
O=C1CCCN1c1ccc(S(=O)(=O)Oc2ccc(Cl)cc2)cc1[N+](=O)[O-]	Nrf2 block 7.3µM, A549 tox inconclusive
CC(=O)Oc1ccc(N(C(C)=O)S(=O)(=O)c2ccc(C)cc2)c2ccccc12	ATXN2 expr inh 27µM, ATXN viability inconclusive
COc1ccc2c(c1)-c1c(sn(-c3ccccc3)c1=S)C(C)(C)N2	none
O=C(Nc1nc2ccsc2c(=O)s1)c1ccc(F)cc1Cl	Nrf2 block inconclusive
